Assay results from PubChem BioAssay (NCI).
This is part of a sample that, as a whole, favours compounds with a hit. Of some 83,000 tested, about 20% had one in any assay.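 Each cell line was grown in a 96-well plate and treated with one concentration of compound for 48 hours. Values below 10 were considered active.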 Calls of active or inactive are those of the source.

System: EKVX NSCLC
Assay: NCI-60 one-dose screen, 48 h (100 = growth as untreated, 0 = no growth, -100 = all killed)
Settings: 10 µM unless noted

Structure (SMILES)	growth
CNc1cc(C(=O)O)nc(NC)n1	97.1% (inactive)
Brc1ccc2c(c1)CN(C1CCCCC1)CO2	101% (inactive)
CCN=C1C=CC(=C(c2ccc(N(CC)CC)cc2)c2ccc(N(CC)CC)cc2)c2ccccc21	-40% (active)
O=C(CSc1nc2ccc([N+](=O)[O-])cc2[nH]1)Nc1ccc(F)c(Cl)c1	11.1% (inactive)
COc1ccc(-c2ccc(NNC(=O)c3ccc(F)cc3)nn2)cc1OC	40.5% (inactive)
CCOC(CNC(=O)c1cccc([N+](=O)[O-])c1)OCC	97.4% (inactive)
CN(C)C(=S)Sc1ccc([N+](=O)[O-])cc1[N+](=O)[O-]	82.4% (inactive)
CCN(CC)CC(C)Nc1ccc(C)c2sc3ccccc3c(=O)c12 (stereo not drawn)	81.8% (inactive)
CN(C)Cc1ccc[nH]1	90.4% (inactive)
CNC(=O)c1cc(Oc2cccc3nc(NC(=O)Nc4cc(C(F)(F)F)cc(C(F)(F)F)c4)ccc23)ccn1	26.7% (inactive)
CC1=CC[C@@H]2C(C)(C)[C@@H](O)CC[C@@]2(C)[C@@H]1COc1ccc2ccc(=O)oc2c1	72.4% (inactive)
CC(=O)CC(=O)SC1=NCCS1	111% (inactive)
CSc1cccc([N+](=O)[O-])c1	103% (inactive)
O=C1/C(=C\c2cccn2Cc2ccccc2)c2ccccc2N1c1c(Cl)cccc1Cl	38.8% (inactive)
COc1ncnc2c(-c3ccccc3)cn(COCc3ccccc3)c12	41.4% (inactive)
C=C(C)[C@@H]1CC[C@]2(C(=O)NCCCN)CC[C@]3(C)[C@H](CC[C@@H]4[C@@]5(C)CC[C@H](O)C(C)(C)[C@@H]5CC[C@]43C)[C@@H]12	-15.7% [100 µM] (active)
COc1ccc(/C=C/C=C\C(=O)c2ccc(-n3ccnc3)cc2)cc1	96.6% (inactive)
Cc1ccccc1-n1nnc(C(=O)Nc2nc3ccc(F)cc3s2)c1C	64.9% (inactive)
O=C(N/N=C/c1ccc([N+](=O)[O-])cc1)c1ccc(Br)o1	112% (inactive)

Structure (SMILES)	growth
Cc1nc(-c2ccccc2)sc1CC#N	101% (inactive)
O=S(=O)(/N=c1/n(-c2ccccc2)nc2n1CCN2C1=NCCN1)c1ccc(-c2ccccc2)cc1	95.9% (inactive)
Nc1ccc2c(c1)Cc1cc(NC(=O)C(F)(F)F)ccc1-2	79.9% (inactive)
O=C(Nc1ccc(C(=O)/C=C/c2ccc(N3CCOCC3)cc2)cc1)Nc1ccc([N+](=O)[O-])cc1	112% (inactive)
C=CCc1nc2ccccc2s1	109% (inactive)
O=C(Nc1cc(F)cc2cccnc12)c1cnc(N2CCNCC2)cn1	82.7% (inactive)
C[n+]1c2ccccc2nc2c(N)cc(N)cc21	65.9% (inactive)
CCOC(=O)CCC[P+](c1ccccc1)(c1ccccc1)c1ccccc1	75.5% (inactive)
COc1ccc2nc3ccccc3c(NCCNCCO)c2c1	-7.03% (active)
c1nc(N2CCOCC2)c2[nH]ccc2n1	103% (inactive)
Oc1c(CNCCNCc2cc(Cl)cc(Cc3ccccc3)c2O)cc(Cl)cc1Cc1ccccc1	24% (inactive)
COc1cc(Cl)cc(-c2nn(C(=O)NS(=O)(=O)c3ccccc3)cc2-c2ccncc2)c1	61.2% (inactive)
COc1cccc(-c2[nH]c(=S)ncc2C(=O)c2ccccc2)c1	86.9% (inactive)
CC(C)(C)c1cc(C(=O)Nc2ccccc2C(=O)NCCN)cc(C(C)(C)C)c1	17.8% (inactive)
N=C(N)c1ccc(-c2ccc(-c3ccc(-c4cccs4)s3)s2)cc1F	98.8% (inactive)
Cc1c(Cn2cc(COc3ccc(Br)cc3)nn2)c(C)c(Cn2cc(COc3ccc(Br)cc3)nn2)c(C)c1Cn1cc(COc2ccc(Br)cc2)nn1	99.5% (inactive)
CCc1ccc(-c2ccc(COc3ccc(CC4SC(=O)NC4=O)cc3)cc2)cc1 (stereo not drawn)	63% (inactive)
Cc1ccc(N)c(O)c1	98.6% (inactive)
CCCCN(CCCC)CC(O)c1ccc(OCc2ccccc2)c2ccccc12 (stereo not drawn)	75.5% (inactive)
